IDH1 R132H inh: qHTS for Inhibitors of mutant isocitrate dehydrogenase 1 (IDH1): qHTS. Isocitrate dehydrogenase [NADP] cytoplasmic (Homo sapiens), O75874. IDH1-R132H enzyme, NADPH consumption, diaphorase/resazurin fluorescence. Potency, µM (doses to about 76.6 µM), hits mostly inhibitors. hit rate 0.093% among 390,000. AID 602179, 2012; note: nearly all actives have a fitted effect of over 65% in size
Target sequence (O75874 whole entry R132H, stated change not applied): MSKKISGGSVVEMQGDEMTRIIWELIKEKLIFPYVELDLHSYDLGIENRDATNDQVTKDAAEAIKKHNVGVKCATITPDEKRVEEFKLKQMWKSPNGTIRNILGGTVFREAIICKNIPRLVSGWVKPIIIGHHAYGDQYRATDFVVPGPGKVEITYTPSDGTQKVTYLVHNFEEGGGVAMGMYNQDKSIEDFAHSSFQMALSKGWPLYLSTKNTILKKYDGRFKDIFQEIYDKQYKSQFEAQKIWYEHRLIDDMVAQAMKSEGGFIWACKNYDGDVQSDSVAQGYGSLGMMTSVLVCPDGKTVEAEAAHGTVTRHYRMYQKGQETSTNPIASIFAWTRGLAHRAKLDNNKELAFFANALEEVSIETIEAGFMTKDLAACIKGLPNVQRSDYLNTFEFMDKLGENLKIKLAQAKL
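IDH1-R132H (0.5 ug/mL) preincubated 30 min with compound, then NADPH (0.016 mM) and alpha-KG (2 mM) added; 80 min at RT, pH 7.5. Remaining NADPH coupled via diaphorase/resazurin to fluorescence (540/590 nm); concentration-response curves normalized to no-enzyme control.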
TrxR1 inh: qHTS Assay for Inhibitors of Mammalian Selenoprotein Thioredoxin Reductase 1 (TrxR1): qHTS; Potency, µM (highest dose often 114 µM), most hits filed as inhibitors; recombinant rTrxR1, NADPH fluorescence consumption, selenite substrate; hit rate 1% among 390,000; note: nearly all actives have a fitted effect of over 65% in size
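Rat TrxR1 (90 nM in the dispensed reagent) was pre-reduced with 400 uM NADPH for 5 min at room temperature, then incubated with compound for 15 min. After 400 uM selenite was added, NADPH fluorescence (Ex 340/Em 450 nm) was followed for 8 min.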
TrxR1 substrate: qHTS Assay for Substrates of Mammalian Selenoprotein Thioredoxin Reductase 1 (TrxR1): qHTS; Thioredoxin reductase 1, cytoplasmic (Rattus norvegicus), O89049; purified TrxR1 substrate turnover, NADPH consumption readout; Potency, µM (series often up to 114 µM); hit rate 0.01% among 390,000; AID 588456, 2011; note: nearly all actives have a fitted effect of over 50% in size
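Rat TrxR1, dispensed at 90 nM, was prereduced with 400 uM NADPH (final) for 5 min at ~22 deg C, then incubated with compound 15 min before 400 uM selenite. A first-read NADPH fluorescence drop versus no-compound background flagged substrates.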
Sfp inh: qHTS Assay for Inhibitors of Bacillus subtilis Sfp phosphopantetheinyl transferase (PPTase). Biochemical Sfp PPTase activity, qHTS. Potency, µM, most hits filed as inhibitors. hit rate 3.5% among 310,000. AID 1490, 2009;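 note: the enzyme is Sfp with the accession as filed and its product quenches rhodamine fluorescence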
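Step 1, compound plus 15 nM Sfp-PPTase, 15 min, room temperature. Step 2, add rhodamine-CoA (5 uM) and BHQ-2-YbbR (12.5 uM). Step 3, read 525/598 nm fluorescence at 0 and 30 min.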
PLK1 PBD inh: qHTS for Inhibitors of PLK1-PDB (polo-like kinase 1 - polo-box domain): Primary Screen; Plk1 PBD binding of FITC phosphopeptide, fluorescence polarization; hit rate 2.8% among 360,000; Potency, µM, most hits filed as inhibitors; note: series mostly up to about 57 µM; nearly all actives have a fitted effect of over 65% in size
VDR inh: Inhibitors of the vitamin D receptor (VDR): qHTS | Vitamin D3 receptor (Homo sapiens), P11473 | VDR-SRC2-3 peptide fluorescence polarization, 2 h | Potency, µM, most hits filed as inhibitors | hit rate 0.93% among 400,000 | AID 504847, 2011
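Fluorescence polarization assay of small-molecule disruption of VDR binding to coregulator peptide SRC2-3. Compounds and controls pin-transferred, then read after 2 h incubation at ambient room temperature.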
Of the large screens only hits and unclear results are named; the others gave an inactive call. The list is not random: actives were taken first. Their share in the collection is about 5.2%. Calls come from the whole dose curve; as a rule, active = well fitted curve in the direction sought with a large enough effect; inconclusive = small, poorly fitted or top-dose-only effect, or another doubt; inactive = no such curve, though single readings can be large; an effect the other way counts as inactive or inconclusive.

Clc1ccc(OCCn2cnc3ccccc32)cc1	PLK1 PBD inh 3µM
Cc1sc2nc(CN3CCN(c4ccc(O)cc4)CC3)[nH]c(=O)c2c1C	Sfp inh 35µM
CC(=O)c1cccc(NC(=O)Nc2cc3sccc3n2C)c1	Sfp inh 39.8µM (no result: IDH1 R132H inh, TrxR1 inh, TrxR1 substrate, PLK1 PBD inh, VDR inh)
COC(=O)c1ccc(CSc2nc3c(cnn3-c3ccc(C)c(C)c3)c(=O)[nH]2)o1	PLK1 PBD inh 27µM
Cc1oc(-c2ccccc2F)nc1CS(=O)CC(=O)NCc1cccs1 (configuration not stated)	TrxR1 inh inconclusive, PLK1 PBD inh inconclusive
CC(=O)O[C@@H]1CC[C@@]2(C)[C@H](C1)[C@H](OC(C)=O)C[C@@H]1[C@@H]2C[C@H]2[C@@H]3CN4C[C@H](C)CC[C@H]4[C@H](C)[C@H]3CC[C@@]12O	none (no result: IDH1 R132H inh, TrxR1 inh, TrxR1 substrate, PLK1 PBD inh)
O=C1C[C@H]2C=CCc3cccc(c32)CN1Cc1ccc(Cl)cc1	none (no result: IDH1 R132H inh, Sfp inh, PLK1 PBD inh, VDR inh)
O=[N+]([O-])c1cc(Cl)cc(/C=N\Nc2ccccn2)c1O	PLK1 PBD inh 3.36µM, VDR inh inconclusive
Cc1cc(=O)[nH]c(NN=C2CCCCC2C)n1 (configuration not stated)	none (no result: Sfp inh)
COc1cccc(OC)c1OCCCCCCN1CCN(C)CC1	none
CC1(C(=O)NS(=O)(=O)Cc2ccccc2)CCN1C(=O)C1(c2ccc(Cl)cc2)CC1 (configuration not stated)	none (no result: IDH1 R132H inh, TrxR1 inh, TrxR1 substrate, Sfp inh, VDR inh)
Fc1ccc(C2=CC(c3ccc(Br)o3)n3ncnc3N2)cc1 (configuration not stated)	TrxR1 inh 7.9µM, PLK1 PBD inh 11µM, VDR inh inconclusive
CCC(C)(C)C1CCC2(CC1)NC(=S)N(c1ccccc1)N2 (configuration not stated)	Sfp inh 79µM
Nc1cccc2c(O)cc(S(=O)(=O)O)cc12	PLK1 PBD inh 13µM, VDR inh 13µM (no result: Sfp inh)
Cc1cc(N2CCN(C)CC2)nc2ccc(NC(=S)N3CCN(c4ccc(F)cc4)CC3)cc12	none
COc1cccc(OCCNCc2ccccc2)c1	PLK1 PBD inh 17µM, VDR inh inconclusive
O=C(NNC(=O)c1csc(-c2cccnc2)n1)c1ccccc1	Sfp inh 89µM
CN(CC(=O)O)c1ccc(C=O)cc1	none (no result: IDH1 R132H inh, Sfp inh, PLK1 PBD inh, VDR inh)
Cc1nn(C)c(C)c1S(=O)(=O)N(CC(=O)NCCc1ccccc1)c1ccc(C(C)C)cc1	none (no result: Sfp inh, PLK1 PBD inh)
Cc1ccc2cc(CCl)c(Cl)nc2c1	TrxR1 inh 45µM
Cc1cc2cc3c(cc2nc1SCc1ccc(C(=O)O)cc1)OCCO3	PLK1 PBD inh 29.9µM
Cc1[nH]n(-c2ccccc2)c(=O)c1/C=N/c1nn[nH]n1	PLK1 PBD inh 23.8µM
COc1cccc(CNC(=O)c2ccc(CN3CC(=O)N4CCCCC4C3=O)cc2)c1 (configuration not stated)	none (no result: Sfp inh, PLK1 PBD inh)
COCCNc1nc(-c2cc(C)n(CCc3ccc(OC)cc3)c2C)cs1	Sfp inh 40µM
COC(=O)c1c(C)[nH]c(C=Nc2ccc(OC)cc2)c1C	none
O=C(Cc1cccc2ccccc12)NO	none (no result: IDH1 R132H inh, Sfp inh, PLK1 PBD inh, VDR inh)
C=CCN=Cc1c(C)[nH]n(-c2ccccc2)c1=O	none
CCC(=O)Nc1nnc(SCC(=O)N2c3ccccc3CC2C)s1 (configuration not stated)	none
COc1cc(OC)c(/C=C/c2ccccn2)c(OC)c1	none (no result: IDH1 R132H inh, Sfp inh, PLK1 PBD inh, VDR inh)
O=C1C=C(O)c2cccc(O)c2C1=O	none
O=C(c1ccc([N+](=O)[O-])cc1)N(Cc1ccccc1)c1ccccn1	none
CCOc1ccccc1NS(=O)(=O)c1ccc2c(c1)CC(C)N2C(=O)C1CCC1 (configuration not stated)	none (no result: Sfp inh, PLK1 PBD inh)
NC(=O)COC(=O)c1ccc(Cl)c(S(=O)(=O)N2CCCCCC2)c1	none
O=C(CN1C(=O)/C(=C/c2cccc(Cl)c2)SC1=S)NC1C=CS(=O)(=O)C1 (configuration not stated)	none
CCOC(=O)c1ccc(NC(=O)CSc2nccn2C)cc1	none
COc1ccc(NC(=O)c2cccs2)cc1OC	none
CCN(Cc1ccccc1)S(=O)(=O)c1ccc(C(=O)N(CCCN(C)C)c2nc3c(F)cccc3s2)cc1	Sfp inh 79.4µM
COCc1[nH]nc2c1C(c1ccc(OC)cc1)C(C#N)=C(N)O2 (configuration not stated)	none
COc1ccc(OC2C(O)COC2/C=C/C#Cc2ccccc2)cc1 (configuration not stated)	none (no result: IDH1 R132H inh, TrxR1 inh, TrxR1 substrate, PLK1 PBD inh, VDR inh)
CC1CCN(CCCCOc2ccc(C(=O)c3ccccc3)cc2)CC1	PLK1 PBD inh 27µM
CC(=O)Nc1ccc(NC(=O)CCCN2C(=O)C(c3ccccc3)Oc3cccnc32)cc1 (configuration not stated)	none (no result: TrxR1 inh, TrxR1 substrate, Sfp inh, VDR inh)
CN1C(=O)/C(=C2\SC(=S)N(CCCCCC(=O)O)C2=O)c2ccccc21	PLK1 PBD inh inconclusive
O=C(NCCc1ccccc1)c1ccc(CS(=O)Cc2ccc(Cl)cc2)o1 (configuration not stated)	TrxR1 inh inconclusive
S=C(c1cn(CCOc2ccccc2)c2ccccc12)N1CCCC1	Sfp inh inconclusive, PLK1 PBD inh inconclusive
COC(=O)[C@@]1(Cc2ccc(OC)cc2)[C@@H]2C(=CC(=O)[C@H]2CC(=O)C(=O)N(C)C)CN1C(=O)c1ccccc1	VDR inh 79µM
S=c1[nH]nc(-c2ccccc2)n1/N=C/C=C/c1ccco1	Sfp inh 50µM
CCOC(=O)c1c(NC(=S)Nc2ccc(Cl)cc2)sc2c1CCN(C)C2	TrxR1 inh inconclusive, Sfp inh inconclusive
N#C/C(=C\c1coc2ccc(O)cc2c1=O)C(=O)Nc1nc2ccccc2s1	IDH1 R132H inh inconclusive, TrxR1 inh 14µM, PLK1 PBD inh inconclusive, VDR inh inconclusive
O=C(/C=C/c1ccc(Cl)cc1)NC(=S)Nc1ccc(C(=O)O)cc1	PLK1 PBD inh 29.9µM
